Laboratory results published in ChEMBL document CHEMBL2218924, “A broad activity screen in support of a chemogenomic map for kinase signalling research and drug discovery” (Biochem J, 2013).

Legend:
[1] = target: T1, MAP kinase-activated protein kinase 5 (Homo sapiens) (UniProt Q8IW41); settings: at 1 µM
T1 sequence (whole entry): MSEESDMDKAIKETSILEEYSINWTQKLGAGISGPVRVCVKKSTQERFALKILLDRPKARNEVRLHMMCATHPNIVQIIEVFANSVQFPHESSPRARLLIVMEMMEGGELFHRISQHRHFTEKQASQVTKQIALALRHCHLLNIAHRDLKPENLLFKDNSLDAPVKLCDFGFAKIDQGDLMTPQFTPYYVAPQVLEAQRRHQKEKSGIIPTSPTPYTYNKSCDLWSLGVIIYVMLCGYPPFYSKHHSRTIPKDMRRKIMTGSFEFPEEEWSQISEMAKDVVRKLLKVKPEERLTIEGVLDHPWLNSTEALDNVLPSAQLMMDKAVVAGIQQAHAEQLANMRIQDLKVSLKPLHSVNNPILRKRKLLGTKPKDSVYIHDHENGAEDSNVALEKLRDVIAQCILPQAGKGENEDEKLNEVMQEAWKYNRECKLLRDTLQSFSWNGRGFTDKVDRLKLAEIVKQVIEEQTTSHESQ

[2] = target: T1, MAP kinase-activated protein kinase 5 (Homo sapiens); settings: at 10 µM
[3] = target: Tyrosine-protein kinase FRK (Homo sapiens) (UniProt P42685); settings: at 1 µM
Chain of Tyrosine-protein kinase FRK (Homo sapiens) (P42685 whole entry, canonical isoform): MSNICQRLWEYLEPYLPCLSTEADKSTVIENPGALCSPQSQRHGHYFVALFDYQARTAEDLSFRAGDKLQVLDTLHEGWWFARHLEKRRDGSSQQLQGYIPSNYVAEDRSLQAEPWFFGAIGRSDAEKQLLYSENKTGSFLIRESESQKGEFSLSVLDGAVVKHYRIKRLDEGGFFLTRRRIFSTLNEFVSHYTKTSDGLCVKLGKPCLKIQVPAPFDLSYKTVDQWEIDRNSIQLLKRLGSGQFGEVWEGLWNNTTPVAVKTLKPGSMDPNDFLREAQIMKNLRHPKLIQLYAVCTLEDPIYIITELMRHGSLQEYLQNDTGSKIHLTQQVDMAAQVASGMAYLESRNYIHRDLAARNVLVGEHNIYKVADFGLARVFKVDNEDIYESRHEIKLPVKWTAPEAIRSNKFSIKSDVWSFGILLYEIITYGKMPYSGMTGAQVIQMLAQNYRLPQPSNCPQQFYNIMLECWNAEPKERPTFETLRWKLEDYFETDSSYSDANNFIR

[4] = target: Tyrosine-protein kinase FRK (Homo sapiens) (UniProt P42685); settings: at 10 µM
[5] = target: T2, Phosphorylase b kinase gamma catalytic chain, liver/testis isoform (Homo sapiens) (UniProt P15735); settings: at 1 µM
T2 sequence (whole entry): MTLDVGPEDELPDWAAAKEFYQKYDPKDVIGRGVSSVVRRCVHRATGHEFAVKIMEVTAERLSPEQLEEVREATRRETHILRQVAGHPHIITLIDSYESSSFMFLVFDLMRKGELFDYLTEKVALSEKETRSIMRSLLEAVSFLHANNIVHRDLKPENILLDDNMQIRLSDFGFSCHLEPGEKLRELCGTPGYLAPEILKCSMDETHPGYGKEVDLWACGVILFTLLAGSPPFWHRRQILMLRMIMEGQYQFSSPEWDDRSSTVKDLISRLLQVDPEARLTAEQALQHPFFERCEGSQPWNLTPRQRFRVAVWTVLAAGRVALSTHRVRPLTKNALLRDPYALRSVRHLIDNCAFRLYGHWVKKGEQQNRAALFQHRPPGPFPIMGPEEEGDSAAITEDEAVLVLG

[6] = target: T2, Phosphorylase b kinase gamma catalytic chain, liver/testis isoform (Homo sapiens); settings: at 10 µM
[7] = target: Serine/threonine-protein kinase pim-1 (Homo sapiens) (UniProt P11309); settings: at 1 µM
Chain of Serine/threonine-protein kinase pim-1 (Homo sapiens) (P11309 whole entry, looked up): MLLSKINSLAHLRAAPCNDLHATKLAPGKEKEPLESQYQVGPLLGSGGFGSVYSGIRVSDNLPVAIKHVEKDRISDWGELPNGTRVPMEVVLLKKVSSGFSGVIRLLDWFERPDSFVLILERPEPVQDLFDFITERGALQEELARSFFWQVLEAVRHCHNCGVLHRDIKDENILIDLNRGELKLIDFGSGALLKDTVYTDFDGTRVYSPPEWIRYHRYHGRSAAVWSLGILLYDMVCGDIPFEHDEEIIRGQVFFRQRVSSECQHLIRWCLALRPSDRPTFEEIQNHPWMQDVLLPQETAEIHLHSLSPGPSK

[8] = target: Serine/threonine-protein kinase pim-1 (Homo sapiens) (UniProt P11309); settings: at 10 µM
[9] = target: Serine/threonine-protein kinase pim-2 (Homo sapiens) (UniProt Q9P1W9); settings: at 1 µM
Chain of Serine/threonine-protein kinase pim-2 (Homo sapiens) (Q9P1W9 whole entry, looked up): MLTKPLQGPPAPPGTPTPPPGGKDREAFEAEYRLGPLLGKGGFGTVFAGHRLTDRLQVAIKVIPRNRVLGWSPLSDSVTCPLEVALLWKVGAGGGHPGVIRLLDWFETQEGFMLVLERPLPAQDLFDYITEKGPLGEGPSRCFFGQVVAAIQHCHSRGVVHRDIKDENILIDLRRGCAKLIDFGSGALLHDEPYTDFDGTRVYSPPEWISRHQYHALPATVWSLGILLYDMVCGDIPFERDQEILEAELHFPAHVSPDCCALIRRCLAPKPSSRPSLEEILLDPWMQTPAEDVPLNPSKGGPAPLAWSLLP

[10] = target: Serine/threonine-protein kinase pim-2 (Homo sapiens) (UniProt Q9P1W9); settings: at 10 µM
[11] = target: Serine/threonine-protein kinase pim-3 (Homo sapiens) (UniProt Q86V86); settings: at 1 µM
[12] = target: Serine/threonine-protein kinase pim-3 (Homo sapiens) (UniProt Q86V86); settings: at 10 µM
[13] = target: T3, Serine/threonine-protein kinase D2 (Homo sapiens) (UniProt Q9BZL6); settings: at 1 µM
T3 sequence (whole entry): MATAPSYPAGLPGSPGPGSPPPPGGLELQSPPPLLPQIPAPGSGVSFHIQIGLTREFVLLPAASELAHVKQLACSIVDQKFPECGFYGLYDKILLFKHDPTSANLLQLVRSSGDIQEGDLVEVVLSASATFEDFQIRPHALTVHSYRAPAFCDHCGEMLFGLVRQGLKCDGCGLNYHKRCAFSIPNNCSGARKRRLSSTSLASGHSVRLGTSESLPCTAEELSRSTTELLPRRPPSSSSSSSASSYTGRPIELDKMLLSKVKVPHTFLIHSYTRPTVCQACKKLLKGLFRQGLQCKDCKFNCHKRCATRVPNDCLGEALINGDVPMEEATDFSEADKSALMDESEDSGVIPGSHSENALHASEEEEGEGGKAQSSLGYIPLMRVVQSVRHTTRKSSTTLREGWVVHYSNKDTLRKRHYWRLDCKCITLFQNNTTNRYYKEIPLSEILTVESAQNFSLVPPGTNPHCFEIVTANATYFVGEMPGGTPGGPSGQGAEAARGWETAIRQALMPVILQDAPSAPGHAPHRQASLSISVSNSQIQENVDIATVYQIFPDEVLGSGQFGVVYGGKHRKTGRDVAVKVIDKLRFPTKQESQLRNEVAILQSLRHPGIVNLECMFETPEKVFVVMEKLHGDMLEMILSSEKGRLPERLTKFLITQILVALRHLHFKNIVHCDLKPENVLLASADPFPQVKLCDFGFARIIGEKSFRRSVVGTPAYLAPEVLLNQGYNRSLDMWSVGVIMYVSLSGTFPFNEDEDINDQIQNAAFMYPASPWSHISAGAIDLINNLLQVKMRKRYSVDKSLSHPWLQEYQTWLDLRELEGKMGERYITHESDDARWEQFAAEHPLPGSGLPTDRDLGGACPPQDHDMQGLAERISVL

[14] = target: T3, Serine/threonine-protein kinase D2 (Homo sapiens); settings: at 10 µM
[15] = target: T4, cGMP-dependent protein kinase 1 (Homo sapiens) (UniProt Q13976); settings: at 1 µM
T4 sequence (whole entry): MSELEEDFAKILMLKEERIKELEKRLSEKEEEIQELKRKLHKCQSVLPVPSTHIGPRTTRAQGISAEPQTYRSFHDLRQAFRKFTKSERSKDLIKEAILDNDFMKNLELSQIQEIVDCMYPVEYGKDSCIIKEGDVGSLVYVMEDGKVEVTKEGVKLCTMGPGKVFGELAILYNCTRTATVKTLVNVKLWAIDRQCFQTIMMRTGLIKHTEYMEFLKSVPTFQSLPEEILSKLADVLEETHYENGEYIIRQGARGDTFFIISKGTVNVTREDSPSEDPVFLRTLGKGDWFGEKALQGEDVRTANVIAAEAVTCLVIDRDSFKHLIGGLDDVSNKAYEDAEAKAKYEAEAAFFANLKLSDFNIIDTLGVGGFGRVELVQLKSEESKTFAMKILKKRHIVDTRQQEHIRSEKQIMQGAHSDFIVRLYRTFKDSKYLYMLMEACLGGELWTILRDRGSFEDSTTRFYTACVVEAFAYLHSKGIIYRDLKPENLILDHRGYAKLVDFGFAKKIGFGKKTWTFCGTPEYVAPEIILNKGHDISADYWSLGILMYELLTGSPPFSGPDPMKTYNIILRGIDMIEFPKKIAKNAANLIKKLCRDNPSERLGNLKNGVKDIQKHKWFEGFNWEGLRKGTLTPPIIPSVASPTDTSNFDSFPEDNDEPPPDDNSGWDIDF

[16] = target: T4, cGMP-dependent protein kinase 1 (Homo sapiens); settings: at 10 µM
[17] = target: T4, cGMP-dependent protein kinase 1 (Homo sapiens); settings: at 1 µM; remark: listed apart in the source
[18] = target: T4, cGMP-dependent protein kinase 1 (Homo sapiens); settings: at 10 µM; remark: listed apart in the source
[19] = target: Serine/threonine-protein kinase N2 (Homo sapiens) (UniProt Q16513); settings: at 1 µM
Chain of Serine/threonine-protein kinase N2 (Homo sapiens) (Q16513 whole entry, looked up): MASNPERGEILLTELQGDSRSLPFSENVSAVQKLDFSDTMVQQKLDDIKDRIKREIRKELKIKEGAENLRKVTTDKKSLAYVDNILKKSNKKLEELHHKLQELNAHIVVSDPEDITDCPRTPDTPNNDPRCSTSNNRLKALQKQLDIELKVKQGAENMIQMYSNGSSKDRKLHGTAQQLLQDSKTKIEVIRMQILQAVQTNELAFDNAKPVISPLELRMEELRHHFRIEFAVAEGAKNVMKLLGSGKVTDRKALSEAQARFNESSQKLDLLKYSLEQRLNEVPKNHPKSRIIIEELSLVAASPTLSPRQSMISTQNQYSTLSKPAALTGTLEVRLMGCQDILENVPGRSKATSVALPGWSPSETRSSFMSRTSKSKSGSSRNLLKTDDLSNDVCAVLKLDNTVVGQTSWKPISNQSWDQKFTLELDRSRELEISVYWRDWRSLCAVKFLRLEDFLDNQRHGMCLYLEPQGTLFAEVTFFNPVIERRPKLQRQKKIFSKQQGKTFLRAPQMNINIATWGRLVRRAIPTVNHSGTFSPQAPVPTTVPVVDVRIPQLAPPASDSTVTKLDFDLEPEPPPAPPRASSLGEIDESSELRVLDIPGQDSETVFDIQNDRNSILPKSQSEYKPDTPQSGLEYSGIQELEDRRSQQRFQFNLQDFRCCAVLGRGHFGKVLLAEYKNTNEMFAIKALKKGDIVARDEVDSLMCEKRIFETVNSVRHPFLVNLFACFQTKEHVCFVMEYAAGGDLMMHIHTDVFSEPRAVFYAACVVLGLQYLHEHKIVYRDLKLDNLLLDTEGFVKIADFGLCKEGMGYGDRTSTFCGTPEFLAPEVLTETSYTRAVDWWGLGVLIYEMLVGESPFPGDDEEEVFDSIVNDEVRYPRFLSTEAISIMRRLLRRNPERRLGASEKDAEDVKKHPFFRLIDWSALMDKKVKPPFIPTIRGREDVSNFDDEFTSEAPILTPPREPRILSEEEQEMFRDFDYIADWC

[20] = target: Serine/threonine-protein kinase N2 (Homo sapiens) (UniProt Q16513); settings: at 10 µM

| Structure (SMILES) | residual activity [1] | residual activity [2] | residual activity [3] | residual activity [4] | residual activity [5] | residual activity [6] | residual activity [7] | residual activity [8] | residual activity [9] | residual activity [10] | residual activity [11] | residual activity [12] | residual activity [13] | residual activity [14] | residual activity [15] | residual activity [16] | residual activity [17] | residual activity [18] | residual activity [19] | residual activity [20] |
| --- | --- | --- | --- | --- | --- | --- | --- | --- | --- | --- | --- | --- | --- | --- | --- | --- | --- | --- | --- | --- |
| CC(C)[C@H](CO)Nc1nc(Nc2cccc(Cl)c2)c2ncn(C(C)C)c2n1 | 102% | 59% | 59% | 9% | 122% | 82% | 100% | 68% | 116% | 122% | 87% | 89% |  |  |  |  |  |  |  |  |
| C[S+]([O-])c1ccc(-c2nc(-c3ccc(F)cc3)c(-c3ccncc3)[nH]2)cc1 (configuration not stated) | 145% | 104% | 71% | 17% | 109% | 106% | 84% | 97% | 125% | 96% | 107% |  | 105% | 90% | 101% | 99% | 125% | 107% | 103% | 107% |
| N/C(=N\[N+](=O)[O-])N/N=C\c1ccc(-c2cccc([N+](=O)[O-])c2)o1 |  |  |  |  |  |  |  |  |  |  | 88% | 87% |  |  |  |  |  |  |  |  |
| c1cc(-c2cnn3cc(-c4ccc(OCCN5CCCCC5)cc4)cnc23)ccn1 |  |  | 65% | 7% | 34% | 4% | 104% | 60% | 117% | 127% |  |  |  |  | 73% | 25% | 66% | 12% | 47% | 6% |
| COc1ccc2c(c1)/C(=C/c1cnc[nH]1)C(=O)N2 | 122% | 63% |  |  |  | 22% | 66% | 32% | 69% | 19% |  | 52% | 97% | 39% |  |  |  |  |  | 40% |
| COc1cc(OC)c(/C=C2\C(=O)Nc3ccccc32)c(OC)c1 |  |  | 90% | 99% |  |  |  | 75% | 137% |  | 81% | 86% | 108% | 105% | 97% | 108% | 83% | 73% | 99% | 87% |
| O=c1[nH]c2ccccc2n1C1CCN(Cc2ccc(-c3nc4cc5[nH]cnc5cc4nc3-c3ccccc3)cc2)CC1 | 75% | 37% | 99% | 107% | 101% | 53% | 88% | 87% | 85% | 98% | 102% | 97% | 100% | 108% | 108% | 110% | 86% | 97% | 112% | 115% |
| O=C1c2ccccc2-c2nc3nnnn3nc21 |  |  |  |  | 103% | 120% |  |  | 104% | 108% |  |  |  |  |  |  |  |  |  |  |
| COc1cc2ncnc(Nc3ccc(OCc4ccccc4)cc3)c2cc1OC | 111% | 83% | 98% | 123% | 98% | 113% | 99% | 90% | 110% | 105% | 107% | 100% | 98% | 98% | 115% | 125% | 72% | 88% | 109% | 111% |
| O=[N+]([O-])/C=C/c1ccc2c(c1)OCO2 | 85% | 70% | 105% | 105% | 105% | 114% | 79% | 85% | 134% | 110% | 101% | 103% | 105% | 105% | 107% | 106% | 101% | 90% | 102% | 107% |
| O=C1NC(=O)c2c1c1c3ccccc3n3c1c1c2c2ccccc2n1C1CCC3O1 |  |  | 71% | 66% |  |  | -2% | 1% | 6% | -2% | 38% | 45% | 92% | 90% | 84% | 73% | 76% | 74% | 47% | 25% |
| CC(C)(C)c1cc(C=C(C#N)C#N)cc(Br)c1O | 107% | 65% | 100% | 76% | 115% | 106% |  | 51% |  |  | 105% | 104% | 100% | 105% | 107% |  | 66% | 60% | 104% | 117% |
| CCc1nc(-c2ccc(OC)cc2)[nH]c1-c1ccncc1 |  |  | 102% | 100% | 103% | 105% |  |  | 126% | 125% |  |  |  |  |  |  |  |  | 102% | 74% |
| COc1ccc2c(c[n+](C)c3c4cc5c(cc4ccc23)OCO5)c1OC | 84% | 52% | 94% | 69% | 111% | 96% | 93% | 93% | 86% | 88% | 100% | 95% |  |  |  | 92% | 92% | 87% |  | 92% |
| CCn1cnc2c(Nc3cccc(Cl)c3)nc(N[C@@H]3CCCC[C@@H]3N)nc21 | 119% | 124% | 43% | 8% | 78% | 29% | 94% | 23% | 97% | 39% | 57% | 13% | 97% | 96% | 92% | 88% | 89% | 70% | 80% | 49% |
| O=C1Nc2ccc3ncsc3c2/C1=C/c1c[nH]cn1 | 49% | 18% | 83% | 33% | 47% | 10% | 26% | 5% | 13% | 3% | 53% | 11% | 30% | 3% | 13% | 2% | 7% | 1% | 4% | 2% |
| COC(=O)[C@@]1(O)C[C@H]2O[C@]1(C)n1c3ccccc3c3c4c(c5c6ccccc6n2c5c31)C(=O)NC4 | 19% | 0% | 25% | 6% | 0% | 1% | 10% | 1% | 2% | -2% | 31% | 5% | 2% | 0% | 10% | 1% | 9% | 2% | 1% | 1% |
